Several values for one entry are separate records, joined by “and”; a condition that tells them apart may be missing. Equal entries are not always repeated. Hit rate of the full screen: of about 16,000 compounds, about 5,800 (36%) were called active. Not shown: some 23% with an inconclusive outcome. Calls follow the shape of the dose curve; as a rule, active = well fitted curve in the direction sought with a large enough effect; inconclusive = small, poorly fitted or top-dose-only effect, or effect the other way; inactive = no such curve, though single readings can be large or run the other way. The list shows a part of the results. Some compounds were tested as several samples or in several runs, with calls that do not always agree. Square brackets hold non-standard residues; d marks the D form. Peptide text beside a SMILES is read from it.

The term AC50 denotes the concentration giving half of the maximal activity seen.
% is scaled to controls: 0 for no effect and ±100 for the full control effect.

Cytochrome P450 2C19 (Homo sapiens), sequence (P33261 whole entry, looked up): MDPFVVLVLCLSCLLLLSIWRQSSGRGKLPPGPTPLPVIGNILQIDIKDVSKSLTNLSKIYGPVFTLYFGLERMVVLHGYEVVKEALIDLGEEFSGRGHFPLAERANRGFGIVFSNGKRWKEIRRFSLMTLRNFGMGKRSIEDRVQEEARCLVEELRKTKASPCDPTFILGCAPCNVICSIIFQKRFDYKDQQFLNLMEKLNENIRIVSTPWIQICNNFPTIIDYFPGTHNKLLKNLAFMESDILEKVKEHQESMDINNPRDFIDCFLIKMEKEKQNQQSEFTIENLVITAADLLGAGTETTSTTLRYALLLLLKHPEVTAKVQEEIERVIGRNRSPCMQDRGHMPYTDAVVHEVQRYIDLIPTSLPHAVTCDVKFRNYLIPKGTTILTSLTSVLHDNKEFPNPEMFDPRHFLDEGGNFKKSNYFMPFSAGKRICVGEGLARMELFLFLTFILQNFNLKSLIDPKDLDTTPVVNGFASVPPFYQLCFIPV

This experiment addresses Cytochrome P450 2C19 (Homo sapiens) (UniProt P33261). The experiment can be described thus: Cytochrome panel assay with activity outcomes. The conditions noted are these: recombinant CYP, pro-luciferin dealkylation, luminescence, p450-cyp2c19; series mostly up to 57.1 µM.
For `CS(=O)(=O)N1CCC2(CCCN(C(=O)Nc3cccc(F)c3)C2)CC1`, the AC50 entry is “inactive”.

Consider `CC(=O)OC[C@@H]1O[C@@H](O/N=C2/C[C@@H](O)[C@@H](O)[C@@H]3[C@@H]4C(=O)N(c5cccc(Oc6ccccc6)c5)C(=O)[C@H]4CC[C@@H]23)[C@H](OC(C)=O)[C@H](OC(C)=O)[C@@H]1OC(C)=O`, for which the activity, negative = inhibition is -22% [at 11.4 µM] (inactive).

As to `CC(C)NC[C@H](O)c1cc(O)cc(O)c1`, the AC50 entry was “inactive”.

As for `C#C[C@]1(O)CC[C@@H]2[C@H]3CCC4=CCCC[C@@H]4[C@@H]3CC[C@@]21C`, the AC50 is 3.98 µM (active).

In the case of `N#CCCn1c(=O)c(-c2cccs2)nc2cnc(Oc3cccc(Cl)c3)nc21`, the AC50 result was “inactive”.

Turning to `Clc1ccccc1-c1nccc(-n2ccnc2)n1`, the AC50 was 2.51 µM (active).

Regarding `Cn1c(=O)c(-c2ccc(Cl)cc2)nc2cncnc21`, the AC50 result was “inactive”.

As for `OC[C@H]1NC[C@H](O)[C@@H](O)[C@H]1O`, the AC50 entry is “inactive”.

On to `CCOC(=O)c1c(-c2ccccc2)csc1NC(=O)c1cccc(N2C(=O)CCC2=O)c1`, for which the half-maximal activity concentration (AC50) is 3.55 µM (active).

With `COc1ccc(C(=O)N2CCC[C@@]3(CCN(Cc4ccccc4)C3)C2)cc1`, the AC50 entry is “inactive”.

For the compound `CON(C)C(=O)c1nnc2c3ccccc3n(S(=O)(=O)c3ccc(C)cc3)c2n1`, the activity, negative = inhibition is 16% [at 11.4 µM] (inactive) and 19.4% [at 11.4 µM] (inactive).

Regarding `CC(=O)OCC(=O)[C@@]1(O)CC[C@@H]2[C@H]3CCC4=CC(=O)C=C[C@]4(C)[C@]3(F)[C@@H](O)C[C@@]21C`, the AC50 entry is “inactive”.

For the compound `NNC(=O)CNC(c1ccccc1)c1cc(Br)ccc1NC(=O)c1ccccc1Br` (stereo not given), the half-maximal activity concentration (AC50) is 7.08 µM (active).

Consider `CCc1nnc(NC(=O)CCC(=O)N2CCN(c3ccccn3)CC2)s1`, for which the AC50 result was “inactive”.

Consider `CCc1ccc(N2CC(C(=O)NC3=NCCS3)CC2=O)cc1` (stereo not given), for which the AC50 is 15.8 µM (active).

With `O=C1SC(c2ccccc2)=C/C1=C\N1CCCCC1`, the AC50 was 2 µM (active).

On to `Cc1cccc(NC(=O)C23CCC(C)(C2Br)C3(C)C)c1` (stereo not given), for which the AC50 is 4.47 µM (active).

On to `Cn1c(=O)c(-c2ccc(Cl)cc2)nc2cnc(OCc3ccccc3)nc21`, for which the AC50 entry is “inactive”.

On to `NC(=NCc1ccccc1)NC(=O)c1nc(Cl)c(N)nc1N`, for which the AC50 result is “inactive”.

Regarding `CN(C)CC[C@@H](c1ccccc1)c1ccccn1`, the AC50 entry is “inactive”.

As for `CC1(C)NC(=O)N(c2ccc([N+](=O)[O-])c(C(F)(F)F)c2)C1=O`, the AC50 was 126 nM (active) and 251 nM (active).

For `c1ccc(CSc2nnc3c4ccccc4c4ccccc4c3n2)cc1`, the activity, negative = inhibition was -34.7% [at 11.4 µM] (inactive).

In the case of `COC(=O)c1[nH]c2ccc(Br)cc2c1NC(=O)CN1CCN(C2CCCCC2)CC1`, the AC50 was 15.8 µM (active).

For the compound `CC1(C)CCC(NC(=O)[C@H](N)CCC(=O)O)CC1`, the AC50 entry is “inactive”.

For `COCC(=O)N1CCC2(CCCN(C(=O)Nc3cccc(F)c3)C2)CC1`, the AC50 entry was “inactive”.

With `O=C(O)[C@@H]1CCCN1Cc1ccc2c(c1)OCO2`, the activity, negative = inhibition was 14.1% [at 11.4 µM] (inactive).

For `CCNCc1cc(OCC)c(OCC(=O)NCCc2ccccc2)cc1Cl`, the AC50 is 1.58 µM (active).

For `COCC(=O)N1CCC2(CCCN(Cc3ccccc3)C2)CC1`, the AC50 result is “inactive”.

In the case of `O=C(Cc1ccccc1)Nc1nc2ccc(Cl)cc2c2nc(-c3ccco3)nn12`, the AC50 was 1.58 µM (active).

As for `N#Cc1nc(-c2ccc(OCc3ccccc3)cc2)oc1NCCN1CCOCC1`, the AC50 is 5.62 µM (active).

As to `CC(C)(C)[C@@]1(O)CCN2C[C@@H]3c4ccccc4CCc4cccc(c43)[C@@H]2C1`, the AC50 entry is “inactive”.

As to `O=C(C1=C(O)C(=O)N(Cc2ccco2)C1c1ccccc1)c1cccs1` (stereo not given), the AC50 entry was “inactive”.

For `CCNc1ncc2nc(-c3cccs3)c(=O)n(C[C@H]3CCCO3)c2n1`, the AC50 result was “inactive”.

On to `COc1ccc(C(=O)N2CCC3(CCN(Cc4ccncc4)CC3)CC2)cc1`, for which the AC50 entry is “inactive”.

For the compound `CCOc1ccc(-c2nnn(CC(=O)Nc3cc(OC)ccc3OC)n2)cc1OCC`, the AC50 is 5.62 µM (active).

`COc1ccccc1CCn1c(=O)c(-c2cccc(Cl)c2)nc2cncnc21`: the AC50 was 0.251 µM (active).

Take `COC(=O)[C@H]1C[C@@H]1[C@H](NC(=O)OCc1ccccc1)c1ccccc1`: the AC50 was 3.16 µM (active).

On to `O=S(=O)(c1ccccc1)N1CCC2(CCN(Cc3nccs3)CC2)CC1`, for which the AC50 result was “inactive”.

In the case of `O=C(NCc1ccccc1)C(c1ccncc1)N(C(=O)c1csnn1)C1CC1` (stereo not given), the AC50 was 8.91 µM (active).

As for `COc1ccc(C[N+](C)(C)N)cc1OC`, the activity, negative = inhibition was 22.8% [at 11.4 µM] (inactive).

Take `CS(=O)(=O)Nc1cccc(-c2nc(NCCN3CCOCC3)c3ccccc3n2)c1`: the AC50 entry is “inactive”.

In the case of `O=P(O)(CCc1ccccc1)C(O)c1ccccc1` (stereo not given), the AC50 result is “inactive”.

Regarding `OCCN1CCN(CC/C=C2\c3ccccc3Sc3ccc(C(F)(F)F)cc32)CC1`, the AC50 result was “inactive”.

Turning to `C[C@@H](O)[C@H]1C(=O)N2C(C(=O)O)=C(S[C@@H]3CN[C@H](C(=O)N(C)C)C3)[C@H](C)[C@H]12`, the AC50 entry is “inactive”.

`CC(C)NC(=O)CC(=O)N/N=C/c1ccc(Br)cc1`: the AC50 is 3.55 µM (active).

Regarding `CCOC(=O)/C(C#N)=C\N(C)C`, the AC50 result is “inactive”.

Consider `N[C@H](Cc1ccc(Cl)cc1)C(=O)O`, for which the AC50 result is “inactive”.

For `Cc1cnc(CNc2nc(-c3ccc(C(=O)N(C)C)cc3)nc3ccccc23)cn1`, the AC50 entry is “inactive”.

Regarding `C[C@H](N)CCCC(C)(C)O`, the AC50 entry is “inactive”.

Take `Cc1nc2cnc(N(C)C)nc2n(CCC#N)c1=O`: the AC50 result was “inactive”.

For the compound `COC(=O)C/C=C\[C@@H](C)[C@@H](/C=N\OC[C@@H](O)[C@H]1O[C@H]2OC(C)(C)O[C@H]2[C@@H]1O)NS(=O)(=O)c1ccc(C)cc1`, the activity, negative = inhibition was -25.2% [at 11.4 µM] (inactive).

As to `Cc1nnc(SCc2nc(N)nc(Nc3ccccc3)n2)s1`, the half-maximal activity concentration (AC50) is 14.1 µM (active).

Take `O=S(=O)(c1ccccc1S(=O)(=O)N1CCCCC1)N1CCCCC1`: the AC50 was 22.4 µM (active).

In the case of `Cc1ccc(CNC(=O)CN2C(=O)COc3ccc(C)cc32)cc1`, the AC50 was 2.82 µM (active).

On to `COc1cc(OC)c2c(c1)C(=O)c1cc(OC)cc(OC)c1C2=O`, for which the AC50 result is “inactive”.

Turning to `CCN(CC)c1ccc2c(c1)OC(N)=C(C#N)C2c1cccnc1` (stereo not given), the AC50 was 0.891 µM (active).

With `CCOC(=O)NNC1CC(=O)N(c2ccc(OC)cc2)C1=O` (stereo not given), the AC50 result was “inactive”.

Regarding `NCC(=O)N[C@H](CO)C(=O)O` (H-Gly-[dS]-OH), the activity, negative = inhibition was -0.959% [at 11.4 µM] (inactive).

With `CN(C(=O)C(Cl)Cl)c1ccc(OC(=O)c2ccco2)cc1`, the AC50 entry is “inactive”.

`C[C@@]1(C(NC(=O)Cc2ccc(C(F)(F)F)cc2)c2ccc(-c3ccccc3)cc2)C[C@H]1C1CCCCC1` (stereo not given in full): the AC50 result was “inactive”.

Consider `c1ccc(N2CCN(CCCOc3ccc4c(c3)OCO4)CC2)cc1`, for which the AC50 was 5.01 µM (active).

For `CCCC1(C(=O)OC)C=C2C(=C(c3ccccc3)C(=O)C2C)CN1` (stereo not given), the AC50 was 7.94 µM (active).

As to `Cc1cc(NC(=O)CSc2n[nH]c(-c3cccs3)n2)no1`, the AC50 is 14.1 µM (active).

For `COc1ccc(-n2c(=O)c(-c3ccc(F)c(F)c3)nc3cncnc32)cc1`, the AC50 result was “inactive”.

With `NC(=O)NC(=O)CSc1nnc(-c2ccco2)n1Cc1ccccc1`, the AC50 entry is “inactive”.

Regarding `COC(=O)CNC(=O)CN1C(=O)N(c2ccc(Cl)cc2)C(N(O)C(=O)Nc2ccc(Cl)cc2)C1(C)C` (stereo not given), the AC50 is 14.1 µM (active).

On to `NC1(C(=O)O)C[C@@H](C(=O)O)[C@H](C(=O)O)C1`, for which the AC50 entry is “inactive and 7.94 µM (active)”.

`CCOc1c(OC(C)=O)ccc(/C=C2\N=C(SCC)SC2=O)c1[N+](=O)[O-]`: the AC50 was 2.82 µM (active).

Turning to `CCN(CC)c1ccc(C(=O)OCc2cc(=O)oc3cc(O)ccc23)cc1`, the AC50 is 0.355 µM (active).

On to `CCCCOC(=S)NC(=O)c1sc2ccccc2c1Cl`, for which the AC50 is 0.794 µM (active).

In the case of `CCc1ccc(C(=O)N2CCC(c3nc4ccccc4s3)CC2)cc1`, the AC50 is 14.1 µM (active).

In the case of `COc1ccc(O[C@H]2C=C[C@@H](c3ccccc3)O[C@H]2COC(=O)CC/C(C)=N\O[C@@H](C)CN2CCCCc3nc(C)c(C)cc32)cc1`, the AC50 is 5.01 µM (active).

As for `COc1ccc(S(=O)(=O)N2CCN(CC(=O)Nc3cc(OC)cc(OC)c3)CC2)cc1`, the AC50 is 14.1 µM (active).

In the case of `Cc1cc(C)n(C(=O)CCCCCCCCC(=O)n2nc(C)cc2C)n1`, the AC50 is 3.55 µM (active).

Regarding `CCCOc1ccc(C(=O)NNC(=S)NC(=O)c2cc(-c3ccccc3)nc3ccccc23)cc1`, the AC50 result was “inactive”.

Regarding `Cn1c(=O)c2c(ncn2CCO)n(C)c1=O`, the AC50 entry was “inactive”.

On to `O=C(Cc1ccc(-n2c(=O)[nH]c3ccccc3c2=O)cc1)N1CCN(c2cccc(Cl)c2)CC1`, for which the AC50 was 8.91 µM (active).

For the compound `CCN1CCC[C@@H]1CNC(=O)c1cc(S(N)(=O)=O)ccc1OC`, the AC50 entry is “inactive”.

Turning to `CN(C)C(=O)c1ccc(-c2ccc3ncnc(NCCN4CCOCC4)c3c2)cc1`, the AC50 entry is “inactive”.

Turning to `CNC[C@@H](SC)c1ccc(O)c(O)c1`, the activity, negative = inhibition was -19% [at 11.4 µM] (inactive).

For `Cc1cc(Br)ccc1NCc1ccccn1`, the AC50 is 0.251 µM (active).

Turning to `CC(=O)NN1C(=O)c2ccc(Oc3ccc([N+](=O)[O-])cc3)cc2C1=O`, the AC50 result is “inactive”.

Regarding `CNc1ncnc2c1ncn2[C@@H]1O[C@H](CO)[C@@H](O)[C@@H]1O`, the activity, negative = inhibition is -11.9% [at 25.6 µM] (inactive).

Regarding `O=C(Nc1cccc(F)c1)/C(=C\c1ccco1)NC(=O)c1cccs1`, the AC50 was 14.1 µM (active).

As to `CCN1C(=O)[C@H]2[C@H]3[C@H](O)[C@H](O)C/C(=N/OCC(C)C)[C@@H]3CC[C@@H]2C1=O`, the activity, negative = inhibition is -7.39% [at 11.4 µM] (inactive).

As to `COc1ccc(/C=N/NC(=O)c2ccccc2)cc1CN1CCN(c2ccc(F)cc2)CC1`, the AC50 was 17.8 µM (active).

Regarding `CNC(=O)c1nnn(Cc2ccccc2)c1NC(=O)C(F)(F)F`, the AC50 result is “inactive”.

With `O=C(O)[C@@H](O)[C@@H](O)[C@@H](O)[C@@H](O)c1nc2ccccc2s1`, the AC50 is 3.16 µM (active).

Take `COc1ccc(Cl)cc1N=Nc1ncc[nH]1`: the AC50 entry was “inactive”.

Take `Clc1ccc(CSC2=NCCN2)cc1Cl`: the activity, negative = inhibition was -10.9% [at 11.4 µM] (inactive).
